# Compound activity: PubChem, National Center for Advancing Translational Sciences (NCATS)
# The list is not random: actives were taken first. Their share in the collection is about 8.1%.
# PINK1 modulator – modulators of PINK1 expression. PINK1 immunofluorescence, high-content cytometry, 24 h. 0.2% of 410,000 active. AID 624263. Potency, µM (titrated, usually from 76.6 µM), inactives show top-dose activation (PINK1 increase), usual class: activators; active means well fitted activation curve with a large enough effect; inconclusive means small, poorly fitted or top-dose-only effect; cell line not stated here; further: % of control where 0% means no effect; nearly all actives have a fitted effect of over 65% in size
#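 Readout is PINK1 immunofluorescence, quantified alongside mitochondrial, cell and nuclear markers by laser-scanning microplate cytometry. Cells from a stable line were exposed to compound titrations (5 concentrations) for 24 hours, with CCCP controls.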
# Sfp inh – inhibitors of Bacillus subtilis Sfp phosphopantetheinyl transferase; 3.5% of 310,000 active; Q9F4F7; Potency, µM, for the others: largest response in the series, negative = inhibition, hits mostly inhibitors; AID 1490; Biochemical Sfp PPTase activity, qHTS;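 further: the enzyme is Sfp with the accession as filed and its product quenches rhodamine fluorescence; 0% = enzyme reaction without inhibitor and -100% = no enzyme wells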
#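 With Hepes-Na pH 7.6 buffer containing 10 mM MgCl2, Sfp (15 nM) modified BHQ-2-YbbR (12.5 uM) using rhodamine-CoA (5 uM). Two reads 30 minutes apart at 525/598 nm yielded each well's rate.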
# RORgamma inh – inhibitors of mouse ROR gamma transcriptional activity; P51450; Drosophila S2 Gal4-RORgamma UAS-luciferase reporter, 20 h; Potency, µM (highest dose often 53.6 µM), for inactives: top-dose activity change, negative = inhibition, hits mostly inhibitors; 5.4% of 310,000 active; further: on the % scale 0 is the no-effect control and ±100 the full control effect; nearly all actives have a fitted effect of over 60% in size
#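 Compounds are pin-transferred onto Drosophila Schneider cells expressing a copper-inducible Gal4–ROR gamma transactivation domain fusion. After 1 hr, copper sulfate is added to 700 uM final; luciferase is read 20 hr later.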
# Epigenetic reg – derepresses silenced GFP reporter in murine cells; 0.2% of 280,000 active; Potency, µM (doses to about 53.9 µM), for inactives: at the highest dose GFP activation, usual class: activators; murine LDR cells, GFP reporter derepression, 30 h; further: % of control where 0% means no effect; nearly all actives have a fitted effect of over 60% in size
#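 In this reporter-derepression format, murine cells bearing a silenced integrated CMV-GFP locus incubate with test compound (30 h, 37 C), then are washed and imaged; fluorescent objects of 20–120 um count as induced cells.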
# Gal4-VP16 FLuc – inhibits Gal4-VP16 luciferase reporter, ROR gamma counter-screen; Potency, µM (titrated, usually from 53.6 µM), for the others: top-dose activity, negative = inhibition, most hits filed as inhibitors; 3.5% of 310,000 active; Drosophila S2 Gal4-VP16 UAS-luciferase, luminescence, 20 h;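 further: Gal4-VP16 expression switched on by copper sulfate through the metallothionein promoter; on the % scale 0 is the no-effect control and ±100 the full control effect; nearly all actives have a fitted effect of over 50% in size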
# ClpP mod – qHTS Assay for Activators of ClpP | Potency, µM (titrated, usually from 57.5 µM), inactives show at the top dose activity change, negative = active | 1.9% of 340,000 active | purified B. subtilis ClpP, FRET peptide cleavage, 20 min; active means well fitted falling curve with a large enough effect; inconclusive means small, poorly fitted or top-dose-only effect; inactive means no such curve, though single readings can be large or run the other way; further: the source files actives as falling curves though it sought activators and does not explain the sign; nearly all actives have a fitted effect of over 65% in size
#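 Purified B. subtilis ClpP, 10 microg/mL final in Tris/HCl pH8 with KCl, BSA, glycerol and Tween-20, cleaved an Abz/nitrotyrosine-quenched decapeptide. Fluorescence (ex 320, em 430) was read at 0 and 20 min at room temperature. Delta was normalized to 5.8 microM ADEP and DMSO/no-enzyme controls.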
# An asterisk follows results filed as active; ? = inconclusive; · = no result shown; ! = not confirmed by another sample; [ ] = remark or other dose. Unless noted, the call rests on the fitted dose curve; in most records, active means well fitted curve in the direction sought with a large enough effect; inconclusive means small, poorly fitted or top-dose-only effect, or another doubt; inactive means no such curve, though single readings can be large; an effect the other way counts as inactive or inconclusive. Potency means the concentration at half of the fitted maximal effect.
SMILES,PINK1 modulator,Sfp inh,RORgamma inh,Epigenetic reg,Gal4-VP16 FLuc,ClpP mod
Brc1ccccc1Cn1c(-c2cncs2)nc2ccccc21,5.4%,7.7%,6.31µM*,-0.8%,-8.1%,-28.2%
O=c1c2cc([N+](=O)[O-])ccc2nc(CN2CCOCC2)n1-c1ccccc1F,·,22.4µM*,15.7%,-2.3%,-19.0%,·
O=Cc1ccc(Cl)cc1Cl,·,·,-3.8%,·,8.1%,·
O=C(O)CCn1cc(C=C2C(=O)NC(=S)NC2=O)c(-c2cc3ccccc3oc2=O)n1,-0.9%,10µM*,9.1%,0.1%,-6.8%,3.8%
c1ccc(P(c2ccccc2)c2ccccc2)cc1,·,·,-21.7%,·,-10.9%,·
CCn1ccnc1CN1CCCC(C(=O)c2ccc(SC)cc2)C1 (stereo unspecified),-1.0%,8.0%,1.58µM*,0.5%,6.31µM*,·
Nc1c(C(=O)NCc2ccco2)c2nc3ccccc3nc2n1Cc1ccccc1,8.2%,44.7µM*,?,?,16.6%,3.8%
CCN(CC)c1ccc(CC2C(=O)N(C)C(=O)N(C)C2=O)cc1,1.0%,?,-13.5%,2.3%,19.7%,8.91µM*
CCC(=NC1CC1)c1c(O)n(C2CCCCC2)c(=O)[nH]c1=O,1.1%,-2.1%,26.1%,-3.2%,26.6%,0.0%
O=C1/C(=C/c2ccc(N(CCCl)CCCl)cc2)Cc2ccccc21,·,·,·,·,·,-1.2%
Cc1o[nH]c(=O)c1C[C@H](N)C(=O)O,·,79.4µM*!,30.4%,-2.2%,-7.0%,·
CC1=C2C(=O)C3C(CC=C4C[C@@H](O)CC[C@@]43C)[C@@H]2CC[C@]12O[C@@H]1C[C@H](C)CN[C@H]1C2C (stereo partly specified),·,3.8%,-19.4%,·,-16.3%,·
COC(=O)[C@@H]1C[C@@]2(O)[C@H](O)[C@H](O)[C@H](O)C[C@H]2N1Cc1cccnc1,·,10.5%,8.5%,2.9%,-3.3%,·
CCCC[C@H]1C(=O)O[C@H](C)[C@H](NC(=O)c2cccc(NC=O)c2OC)C(=O)O[C@@H](C)[C@@H]1OC(=O)CC(C)C,·,18.7%,1.78µM*,11.6%,1.78µM*,·
NC(Cc1cc(O)c(O)cc1O)C(=O)O (stereo unspecified),-0.2%,·,·,-1.2%,·,-1.4%
CC1(C)S[C@H]2[C@@H](N)C(=O)N2[C@H]1C(=O)O,·,56.2µM*,-11.5%,-0.3%,-2.7%,·
O=C(Oc1ccc([N+](=O)[O-])cc1)N1CCN(/[N+]([O-])=N/Oc2ccc([N+](=O)[O-])cc2[N+](=O)[O-])CC1,-1.1%,·,·,·,·,·
O=C1NC(=O)N(c2ccc(Cl)cc2)C(=O)/C1=C/c1coc2ccc(O)cc2c1=O,8.3%,44.7µM*,5.9%,-1.1%,1.3%,0.1%
NCCc1cc(O)c(O)cc1O,1.3%,63.1µM*,1.2%,5.3%,2.4%,-1.2%
CCBr,·,·,-7.4%,·,-1.2%,·
COc1ccc(N2C(=O)NC(=O)/C(=C\c3cn(C)c4ccccc34)C2=O)cc1,28.5%,-13.2%,5.9%,·,-15.8%,1.8%
C=C/C(=C/C(=O)C[C@H](C)C[C@@H](C)CC[C@H](O)[C@H](C)C(=O)C[C@@H](O)[C@H](C)[C@@H](C)OC(=O)C[C@@H](O)C1=C(C)C(=O)OC1=O)CC,·,-9.4%,?,-2.1%[10.1 µM],?,·
CC(=O)Nc1ccc(OC(=O)N(C)c2ccccc2)cc1,-1.2%,-6.5%,-10.6%,-1.0%,5.5%,-0.7%
O=C(N/N=C/c1c(O)n(Cc2ccco2)c(=O)[nH]c1=O)c1ccccc1,0.4%,?,?,8.0%,-6.3%,-7.0%
N#CCCn1cc(C=C2C(=O)NC(=O)NC2=O)c(-c2ccccc2)n1,-1.1%,-23.8%,1.0%,0.0%,-23.1%,1.0%
SMILES,PINK1 modulator,Sfp inh,RORgamma inh,Epigenetic reg,Gal4-VP16 FLuc,ClpP mod
Cc1ccccc1C(=O)NNC(=S)NC(=O)COc1ccccc1,-5.7%[38.3 µM],?,12.6µM*,1.6%,?,-2.0%
CN(N=O)c1ccc(O)c(O)c1,·,·,·,-1.2%,·,·
CSc1cccc(CNC(=O)C2CCC(=O)N(Cc3cccc(C(F)(F)F)c3)C2)c1 (stereo unspecified),-1.0%,12.3%,9.8%,·,?,0.3%
CCCCn1c(N)c(C(=O)OCCOC)c2nc3ccccc3nc21,-0.2%,1.5%,-6.3%,1.0%,5.2%,·
C[C@@H](N)Cn1ccc2cc(F)c(Cl)cc21,·,17.1%,10.0%,1.0%,-5.2%,·
O=C(c1ccc2nc3ccc(Cl)cc3c(=O)n2c1)N1CCC2(CC1)OCCO2,-2.4%[38.3 µM],·,·,·,·,14.1µM*
COc1ccc(C[C@H]2NC[C@H](O)[C@@H]2OC(C)=O)cc1,·,-9.4%,?,3.8%,35.5µM*,·
CC1=CC2/C=C(\C)CCC(O)C(O)/C=C/C(=O)C23C(=O)NC(CC(C)C)C3C1C (stereo unspecified),-1.3%,15.8µM*,5.01µM*,1.2%,7.08µM*,0.4%
S=C=NCc1ccccc1,·,5.4%,5.62µM*,0.0%,?,·
CCOc1ccc(N2C(=O)NC(=O)/C(=C\c3cc(OC)c(OC)cc3[N+](=O)[O-])C2=O)cc1,5.1%,44.7µM*,-5.4%,8.5%,-18.2%,·
Cc1cc(I)ccc1Nc1c(C(=O)NOCC2CC2)cc(F)c(F)c1F,·,14.2%,?,·,?,·
N#Cc1cccc(NC(=O)N2CC[C@@]3(CCCN(C(=O)Oc4ccccc4)C3)C2)c1,0.1%,1.0%,-23.1%,·,-11.1%,·
Clc1cccc2ccccc12,·,·,-18.5%,·,0.8%,·
Cc1ccc(OCCOc2cccc(C=C3C(=O)NC(=O)NC3=O)c2)cc1,3.8%,63.1µM*,?,·,?,-2.1%
Cc1cccc(CN2CCCC(C(=O)c3ccc4c(c3)OCO4)C2)n1 (stereo unspecified),-0.2%,4.0%,3.16µM*,8.8%,12.6µM*,·
CC(C)(OOC(C)(C)c1ccccc1)c1ccccc1,·,·,42.8%,·,3.8%,·
CCn1c(O)c(C(=O)CC2NCCc3ccccc32)c(=O)n(CC)c1=S (stereo unspecified),1.9%,44.7µM*,30.2%,-7.4%,-16.7%,-2.2%
O=C1NC(=O)N(c2ccc(F)cc2)C(=O)/C1=C/c1ccc(N2CCOCC2)cc1,0.5%,39.8µM*,10.4%,0.0%,9.9%,·
CCc1nc2ccc(Br)cc2c(=O)n1-c1ccccc1C(F)(F)F,5.3%,·,·,·,·,-0.9%
CCCCCC1C(=O)O[C@H](C)[C@@H](NC(=O)c2cccc(NC=O)c2O)C(=O)OC(C)C1OC(=O)CC(C)C (stereo partly specified),0.9%,17.1%,0.005µM*,-0.1%,11.2µM*,·
O=NN(c1ccccc1)c1ccccc1,·,·,3.5%,·,19.2%,·
O=C(COc1ccccc1)Nc1ccc(Cl)cc1C(=O)c1ccccc1,6.6%,-3.3%,-6.4%,2.0%,-2.2%,?
